Assay outcomes deposited in PubChem BioAssay by several laboratories.
Only some compounds are listed: those with a hit (about 2.2% of all), similar ones and a draw of the others.
APP 5UTR inh: APP translation inhibition; 190,000 tested, 0.82% active; AID 1285; inhibition, % at 2 µM; SH-SY5Y APP 5'UTR-luciferase reporter, luminescence;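 active = inhibition above a set limit, derived from the sample mean plus 3 SD, cut at about 45% in these data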
aSyn 5UTR inh: 5' untranslated region of α-synuclein, MLPCN primary screen; alpha-synuclein 5'UTR reporter, inhibitor activity; inhibition, % (tested at 7.5 µM); 300,000 tested, 0.82% active; in the data active = inhibition above about 60%;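 also: H4 neuroglioblastoma cells stably carrying SNCA 5'UTR luciferase fusion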
BaF3 parental: parental Ba/F3 viability inhibition as JAK2V617F counter-screen; CellTiter-Glo ATP luminescence; inhibition, % at 5.6 µM; 220,000 tested, 1.1% active;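 active = inhibition above a per-campaign cutoff, the mean inhibition of all tested compounds plus 3 SD, cut at about 27% in these data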
KLF5 inh: suppresses KLF5 promoter-driven expression. 290,000 tested, 0.23% active. AID 1700. DLD-1 KLF5 promoter-luciferase reporter, luminescence. inhibition, % at 5 µM;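 active = inhibition above a per-plate limit of that plate's mean compound inhibition plus 3 SD, cut at about 60% in these data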;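 also: higher means less KLF5 promoter-driven luciferase light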
IEC-6 tox: IEC-6 cytotoxicity, counter-screen for KLF5 inhibitors. luminescence viability. inhibition, % at 5 µM. 290,000 tested, 0.78% active. AID 1825; in the data active = inhibition above about 22%
Ba/F3 V617F tox: loss of viability in JAK2V617F-driven Ba/F3 cells; Ba/F3 EpoR-JAK2V617F viability, ATP luminescence; inhibition, % at 5.6 µM; 220,000 tested, 1.1% active; AID 1446;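 active = inhibition above the campaign mean plus 3 SD over all tested compounds, cut at about 24% in these data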;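 also: cytokine-independent growth of Ba/F3 cells driven by EpoR plus mutant JAK2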
Of the large screens only hits and unclear results are named; the others gave an inactive call.

C/C(=N\S(=O)(=O)c1ccc(C)cc1)N1CCN(S(=O)(=O)c2ccccc2)C1	none
CC1CCCCN1C(=O)CSc1nc2c(c(=O)n(C)c(=O)n2C)n1C (stereo unspecified)	none (no result: APP 5UTR inh, BaF3 parental, Ba/F3 V617F tox)
CCOc1ccc(-n2c(C)cc(/C=N/NC(=O)C(N)=O)c2C)cc1	none
CCCCN(CCCC)S(=O)(=O)c1ccc(C(=O)Nc2nnc(CSC)o2)cc1	none
CC1(C)CC(=O)c2sc(NC(=O)C(C)(C)C)nc2C1	none
CCOC(=O)C1CCN(C(=O)c2ccc(Cl)c(S(=O)(=O)N3CCCC3)c2)CC1	none (no result: APP 5UTR inh, BaF3 parental, Ba/F3 V617F tox)
Cc1ccc2c(c1)C=CC(C)N2C(=O)c1ccccc1 (stereo unspecified)	none
Cc1onc(-c2ccccc2Cl)c1C(=O)N(C)Cc1ccccc1	none (no result: APP 5UTR inh, BaF3 parental, Ba/F3 V617F tox)
CC(NC(=O)c1ccc(F)cc1F)C1CC2CCC1C2 (stereo unspecified)	none (no result: APP 5UTR inh, BaF3 parental, Ba/F3 V617F tox)
COc1cccc(Cn2c(NCC(C)C)nc3c2c(=O)n(C)c(=O)n3C)c1	none
CN(CC(=O)Nc1cccc(F)c1)C(=O)/C=C/c1ccc2ccccc2n1	none (no result: APP 5UTR inh, BaF3 parental, Ba/F3 V617F tox)
COCCN1C(=O)/C(=C/c2ccc(N3CCCC3)cc2C)SC1=S	none
Clc1ccc(-c2cn(-c3ccc(Cl)cc3)c3[n+]2CCCCC3)cc1	BaF3 parental 62, Ba/F3 V617F tox 46 (no result: APP 5UTR inh)
CN(CCCNC(=O)CSc1cc(=O)n(C)c2ccc(Cl)cc12)Cc1ccccc1	none
COC(=O)c1ccccc1NC(=O)C/C(C)=N/NC(=O)Cc1ccc(Cl)cc1	none (no result: APP 5UTR inh, BaF3 parental, Ba/F3 V617F tox)
CCc1ccc(CN(C)C(=O)C2CCC(=O)N(Cc3ccccn3)C2)cc1 (stereo unspecified)	none (no result: APP 5UTR inh, BaF3 parental, Ba/F3 V617F tox)
CC(Oc1ccc(F)cc1)C(O)CCN(C)C (stereo unspecified)	none
C=CC(=O)N=c1sc2ccccc2n1-c1ccccc1	aSyn 5UTR inh 70
O=c1nc(SCc2c(F)cccc2Cl)nc(-c2ccc(Cl)cc2)[nH]1	BaF3 parental 40 (no result: APP 5UTR inh)
Cc1cccc(C)c1NC(=O)COC(=O)c1cccc2c1C(=O)c1ccccc1C2=O	aSyn 5UTR inh 67.9
Cc1cn(-c2ccccc2)c(C)c1/C=N\Nc1nc(N2CCOCC2)nc(N2CCOCC2)n1	none
O=c1c2cccc3c2c(nn1CN1CCOCC1)-c1ccccc1-3	BaF3 parental 27.7
Cc1ccc([N+](=O)[O-])cc1NC(=O)Nc1cccc(F)c1	BaF3 parental 37, Ba/F3 V617F tox 40 (no result: APP 5UTR inh)
COc1ccc(C(=O)NC(=O)Nc2cc(C)ccn2)cc1	aSyn 5UTR inh 72
CCc1c(C)nc2nc(SCc3ccccc3)[nH]n2c1=O	none (no result: APP 5UTR inh, BaF3 parental, Ba/F3 V617F tox)
C=CCSc1nc2c(cnn2-c2ccccc2)c(=O)n1N	aSyn 5UTR inh 74 (no result: APP 5UTR inh)
Cc1nc2scc(-c3ccccc3)c2c(=O)n1N	none
O=C1/C(=N\S(=O)(=O)c2cccs2)C([n+]2cccc(Cc3ccccc3)c2)=C([O-])c2ccccc21	aSyn 5UTR inh 84.7 (no result: APP 5UTR inh)
COc1ccc(OC)c(Nc2cc(C)nc3ccc(C)cc23)c1	aSyn 5UTR inh 63 (no result: APP 5UTR inh, BaF3 parental, KLF5 inh, IEC-6 tox, Ba/F3 V617F tox)
Nc1nc2c(ncn2[C@H]2C[C@H](O)[C@@H](CO)O2)c(=O)[nH]1	none (no result: APP 5UTR inh, BaF3 parental, KLF5 inh, IEC-6 tox, Ba/F3 V617F tox)
CCOc1ccc(NC(=S)Nc2ccc(OC(F)(F)F)cc2)cc1	BaF3 parental 50.7, Ba/F3 V617F tox 62.9 (no result: APP 5UTR inh)
CC(=O)N1CCN(S(=O)(=O)c2ccc(C)cc2)C1C (stereo unspecified)	none (no result: APP 5UTR inh, BaF3 parental, KLF5 inh, IEC-6 tox, Ba/F3 V617F tox)
C/C(=N\NC(=O)c1c[nH]c2ccccc12)c1ccccn1	APP 5UTR inh 47, aSyn 5UTR inh 72
Cc1occc1C(=O)NNC(=O)Nc1ccc([N+](=O)[O-])cc1	none
COc1ccc(CNc2nc3ccccc3s2)cc1OC	none (no result: APP 5UTR inh, BaF3 parental, Ba/F3 V617F tox)
O=C(N/N=C/c1ccc(OC(=O)c2ccc(Br)cc2)cc1)c1ccncc1	none (no result: APP 5UTR inh, BaF3 parental, Ba/F3 V617F tox)
CN(C)c1ccc(NC(=S)c2ccccn2)cc1	aSyn 5UTR inh 97
CSc1nc(C)c(C(=O)C[n+]2ccccc2)cc1C#N	none (no result: APP 5UTR inh)
O=C(NNC(=O)c1ccc([N+](=O)[O-])o1)c1ccccc1	none
Cn1c(=N)n(CC(=O)c2ccccc2)c2ccccc21	aSyn 5UTR inh 90 (no result: APP 5UTR inh)
N#CC1=C(SCC(=O)c2ccccc2)NC2=C(C(=O)CCC2)C1c1ccco1 (stereo unspecified)	APP 5UTR inh 68.4, BaF3 parental 36.1, Ba/F3 V617F tox 46.6
CCn1c(/C=C/N(C(C)=O)c2ccccc2)[n+](CC)c2ccc(Cl)cc21	none
CC1=C(C#N)C(c2ccccc2)C2=C(N1)c1ccccc1C2=O (stereo unspecified)	APP 5UTR inh 78
O=C(Oc1ccc(Br)cc1C(=S)N1CCCCC1)c1cc([N+](=O)[O-])cc([N+](=O)[O-])c1	APP 5UTR inh 50
CC(Sc1nc2c(c(=O)[nH]1)CCCC2)C(=O)Nc1ccccc1C#N (stereo unspecified)	none (no result: APP 5UTR inh, BaF3 parental, Ba/F3 V617F tox)
OCCN1CCN(C(c2cccs2)c2ccc3cccnc3c2O)CC1 (stereo unspecified)	BaF3 parental 85.6, KLF5 inh 83.0, IEC-6 tox 49.6, Ba/F3 V617F tox 100.1 (no result: aSyn 5UTR inh)
CCCn1c2c(c(=N)c3c1CCC3)CCCC2	BaF3 parental 65, Ba/F3 V617F tox 65
NS(=O)(=O)c1ccc(CNC(=O)c2ccccc2SCC(=O)N2CCCC2)cc1	none (no result: APP 5UTR inh, BaF3 parental, KLF5 inh, IEC-6 tox, Ba/F3 V617F tox)
Cn1c(-c2ccc3c(c2)OCO3)cnc1NCc1cccc(O)c1	BaF3 parental 90
Cc1[nH]c(=S)[nH]c(=O)c1CCOc1ccccc1	none
O=C(O)COc1ccc(/C=N/NC(=O)C(O)(c2ccccc2)c2ccccc2)cc1	none (no result: APP 5UTR inh, BaF3 parental, Ba/F3 V617F tox)
Cc1cccc(OCC(O)Cn2c(=N)n(CCN3CCCCC3)c3ccccc32)c1 (stereo unspecified)	BaF3 parental 54.7, Ba/F3 V617F tox 25.2
O=c1c2ccccc2nc(/C=C/c2ccc([N+](=O)[O-])o2)n1CCCO	BaF3 parental 102, Ba/F3 V617F tox 101
CC1CN(C(=O)CCC(=O)N2CCN(c3cccc(C(F)(F)F)c3)CC2)c2ccccc2O1 (stereo unspecified)	none (no result: APP 5UTR inh, BaF3 parental, Ba/F3 V617F tox)
N/C(=N\O)c1cn(Cc2ccccc2Cl)c2ccccc12	none (no result: APP 5UTR inh, BaF3 parental, Ba/F3 V617F tox)
O=C(O)c1ccccc1C(=O)Nc1ccc(Oc2ccc3ccccc3c2)cc1	BaF3 parental 38, Ba/F3 V617F tox 46
CN[C@H]1CCc2cc(OC)c(OC)c(OC)c2-c2ccc(OC)c(=O)cc21	aSyn 5UTR inh 90 (no result: APP 5UTR inh, BaF3 parental, KLF5 inh, IEC-6 tox, Ba/F3 V617F tox)
COc1ccc(C(=O)Nn2c(SCC(=O)NCC3CCCO3)nc3ccccc3c2=O)cc1 (stereo unspecified)	aSyn 5UTR inh 87
C=C(C)C(=O)N1CC2(CC(c3cccc(NC(=O)CC)c3)=NO2)C[C@H]1C(N)=O (stereo partly specified)	none (no result: APP 5UTR inh, BaF3 parental, KLF5 inh, IEC-6 tox, Ba/F3 V617F tox)
CCCCN1C2=NCCCN2c2cc(C)c(C)cc21	BaF3 parental 58.8, Ba/F3 V617F tox 50.8
CN1C(=O)/C(=C/c2cn(CC(=O)NCc3ccco3)c3ccccc23)NC1=S	none
O=C(N/N=C/c1ccc2c(c1)OCO2)c1cc(-c2ccccc2Cl)nc2ccccc12	none
O=C(CCCN1C(=O)/C(=C/c2ccccc2Cl)SC1=S)NNC(=O)c1ccc(Cl)cc1Cl	aSyn 5UTR inh 71 (no result: APP 5UTR inh)
CC[N+](C)(C)CCN(Cc1ccc(Cl)cc1)c1ccccn1	BaF3 parental 39, Ba/F3 V617F tox 27
Oc1ccccc1/C=N/Nc1ccnc(SCc2ccccc2)n1	APP 5UTR inh 56.2 (no result: aSyn 5UTR inh)
Cc1cccc(NS(=O)(=O)c2ccc3c(c2)NC(=O)CO3)c1C	none (no result: APP 5UTR inh, BaF3 parental, Ba/F3 V617F tox)
Cn1c(=O)c2c(nc(N3CCCCC3)n2CC(O)COc2ccccc2)n(C)c1=O (stereo unspecified)	none (no result: APP 5UTR inh, BaF3 parental, Ba/F3 V617F tox)
CC(NC(=O)CCl)c1ccccc1Br (stereo unspecified)	none (no result: APP 5UTR inh)
COc1ccccc1N1CCN(c2ccc3ccccc3n2)CC1	none (no result: APP 5UTR inh, BaF3 parental, Ba/F3 V617F tox)
COc1ccc(NC(=O)c2cccnc2Sc2ccccc2)c(OC)c1	none
CCc1noc(C)c1C(=O)Nc1cc(Cl)ccc1N1CCCC1	none (no result: APP 5UTR inh, BaF3 parental, KLF5 inh, IEC-6 tox, Ba/F3 V617F tox)
